Data published in PubChem BioAssay AID540333 (Southern Research Specialized Biocontainment Screening …, 2011).
The whole screen tested about 10,000 compounds, of which about 320 (3.2%) were called active. This is one part of a sample in which actives are shown more often than they occur. Rule as the data show it: active = CPE inhibition mostly above about 9.1% (no sharp cut-off); inactive = mostly below about 7.2%.

assay: antivirals protecting cells from dengue CPE – CPE readout, HTS (AID 540333); details: Dengue virus CPE inhibition in host cells, at 20 µM; stronger effect = higher value

SMILES | CPE inhibition
CC(=O)c1c(C)[nH]c(C(=O)Nc2nc(-c3ccc(Cl)cc3)cs2)c1C | 26.9% (active)
CC1(C)CC(=O)C2=C(C1)NC1=C(C(=O)c3ccccc31)C2c1ccc(O)cc1 (stereo not drawn) | 2.13% (inactive)
COc1ccc(CCN2C(=O)NC(NC(C)=O)(C(F)(F)F)C2=O)cc1OC (stereo not drawn) | 0.945% (inactive)
CCOc1cccc(OCCOCCN(C)C)c1 | inactive
COc1cccc(NC(=S)NCCN2CCOCC2)c1 | inactive
CCn1cc([N+](=O)[O-])c(C(=O)N2N=C(c3ccc(O)c(OC)c3)CC2c2ccccc2O)n1 (stereo not drawn) | 2.17% (inactive)
CCS(=O)(=O)c1nc(S(=O)(=O)c2ccc(Cl)cc2)c(N2CCc3ccccc3C2)s1 | 0.63% (inactive)
Cc1cc(NC(=O)CCc2ccccc2)c([N+](=O)[O-])cc1C | inactive
Cc1ccc(S(=O)(=O)c2nnn3c2nc(Nc2cccc(C)c2)c2ccccc23)cc1 | inactive
COC(=O)c1cnn(-c2nc(OC)cc(OC)n2)c1C | 0.205% (inactive)
O=C(NC(=S)Nc1ccc(Cc2ccncc2)cc1)c1ccccc1 | 0.355% (inactive)
Cc1nc2ccc(C(=O)O)cc2nc1C | 0.025% (inactive)
CCC(=O)NC(c1ccccc1Cl)c1c(O)ccc2ccccc12 (stereo not drawn) | 4.07% (inactive)
O=C(COc1cccc2c1CCN(Cc1ccccc1)C2=O)NCc1ccco1 | inactive
O=C(N/N=C/c1ccccn1)C12CC3CC(CC(C3)C1)C2 | inactive
COC(=O)[C@@]12CCCCN1[C@H](c1ccc(-c3ccc(Cl)c(Cl)c3)cc1)[C@H]1C(=O)N(C)C(=O)[C@H]12 | 26.6% (active)
COc1ccc(C2OCC3(CO2)SC(=O)NC3=O)cc1 (stereo not drawn) | 0.47% (inactive)
COC(=O)CNC(c1ccccc1)c1cc(Br)ccc1NC(=O)CNC(=O)OCc1ccccc1 (stereo not drawn) | 16.5% (active)
COC(C(=O)Nc1ccc(Cl)cc1C)c1ccccc1 (stereo not drawn) | 1.5% (inactive)
CCC(C)Sc1nnc(CNC(=O)C23CC4CC(CC(C4)C2)C3)n1C1CCCCC1 (stereo not drawn) | 12.2% (active)
CCOC1OC(=O)C(Cl)=C1Nc1ccc(C)cc1C (stereo not drawn) | 0.385% (inactive)
O=C(NCc1nnc(SCc2ccc(F)cc2)n1-c1ccc(F)cc1)C12CC3CC(CC(C3)C1)C2 | 9.94% (active)
CCOc1ccc(NCc2nnc(SCc3ccc(Cl)cc3)n2-c2ccccc2)cc1 | 15.5% (active)
O=C(COc1ccc2c(-c3ccccc3)cc(=O)oc2c1)NCc1cccs1 | 0.675% (inactive)

SMILES | CPE inhibition
COc1cccc(N2C(C(C)=O)=NN(c3ccccc3)C2c2ccc(N3CCOCC3)cc2)c1 (stereo not drawn) | 2.42% (inactive)
COc1ccc(C2C3CCCCC3(O)CCN2C(=O)c2cccs2)cc1 (stereo not drawn) | 2.42% (inactive)
CCC1CCCCN1C(=O)c1cccc(S(=O)(=O)Nc2cc(C(F)(F)F)ccc2Cl)c1 (stereo not drawn) | 3.38% (inactive)
Cc1ccc(NC(=O)C(OC(=O)c2ccc(NC(N)=O)cc2)c2ccccc2)cc1Cl (stereo not drawn) | 15.2% (active)
CC1(C(=O)NC(=S)N(Cc2ccccc2)c2ccccn2)CC1(Cl)Cl (stereo not drawn) | 0.075% (inactive)
CC1c2ccccc2SC(CCCN(C)C)c2ccccc21 (stereo not drawn) | inactive
CC(=O)NS(=O)(=O)c1ccc(NC(=O)C2c3ccccc3Oc3ccccc32)cc1 | inactive
COCCCNC(=S)NC1CCCCC1 | inactive
Cn1c(C=O)c(C#Cc2ccccc2)c2ccccc21 | inactive
COc1cccc(-c2c(-c3cc(OC)cc(OC)c3)n(C)c3ccc(-c4ccc5[nH]ccc5c4)cc23)c1 | 2.75% (inactive)
O=C(NCCc1nc2ccccc2[nH]1)c1ccc(Cl)c([N+](=O)[O-])c1 | 0.05% (inactive)
Cn1nccc1C(=O)Nc1ccn(C23CC4CC(CC(C4)C2)C3)n1 | 1.19% (inactive)
CC/C(=N\NC(=O)C(N)=O)c1ccccc1O | inactive
CCc1ccc(OCC(=O)NC(NC(=S)Nc2ccccc2OC)C(Cl)(Cl)Cl)cc1 (stereo not drawn) | 12.2% (active)
COc1ccccc1NC(=O)c1c(Nc2ccccc2C)sc(C(=O)Nc2cccc(Cl)c2)c1N | 0.08% (inactive)
COc1ccc(C(=O)N(CC2CCCO2)C(C(=O)NCCC(C)C)c2ccc(C)cc2)cc1OC (stereo not drawn) | inactive
c1ccc(-c2c3ccccc3nc3[nH]c4ccccc4c23)cc1 | 23.8% (active)
O=S(=O)(c1ccc(Cl)cc1)N1CCN(C(=S)Nc2ccc(F)c(Cl)c2)CC1 | 13.6% (active)
O=C(CCc1nc2ccccc2c(=O)[nH]1)OCC(=O)c1ccc(C2CCCCC2)cc1 | 1.97% (inactive)
COc1ccc2c(c1)C(=O)N1[C@H]3c4cc(C)ccc4OC[C@@H]3[C@H](c3ccccc3)[C@]1(C)C(=O)N2 | 14.5% (active)
CCCCNc1c(-c2cccc(-c3ccc(OC)cc3)c2)nc2cc(C)ccn12 | inactive
CC(C)CN(C(=O)CSc1nn(-c2ccc(Cl)cc2)c(=S)s1)C1CCS(=O)(=O)C1 (stereo not drawn) | 2.1% (inactive)
O=C(CSc1nnc(CNC(=O)C23CC4CC(CC(C4)C2)C3)n1-c1ccc(F)cc1)Nc1ccc(F)cc1 | 3.73% (inactive)
Cc1ccc(-n2c(SCC(=O)NCCN3C(=O)CSC3=O)nnc2-c2cccc(C)c2)cc1 | 0.355% (inactive)

SMILES | CPE inhibition
CC(=O)c1ccc(NC(=O)CN2C(=O)/C(=C/C=C/c3ccccc3)SC2=S)cc1 | 0.165% (inactive)
COc1ccc(CC(=O)Oc2cc(C)[nH]c(=O)c2[N+](=O)[O-])cc1 | inactive
Cc1cc(C)nc(NC(=NCCc2c[nH]c3ccccc23)NC(=O)Nc2ccccc2)n1 | 13.5% (active)
COc1cc(NS(=O)(=O)c2ccc(Cl)cc2)c(C(=O)O)cc1OC | 0.06% (inactive)
O=C(Nc1ccc(Cl)c([N+](=O)[O-])c1)c1ccncc1 | 0.365% (inactive)
CCCNC(=S)N1CCN(C(c2ccccc2)c2ccccc2)CC1 | 9.31% (inactive)
O=C(Nc1cc(Cl)ccc1Oc1ccccc1)c1ccc(F)cc1 | 7.54% (active)
CN(C(=O)COC(=O)c1cc(-c2ccccc2Cl)nc2ccccc12)C1CCS(=O)(=O)C1 (stereo not drawn) | inactive
CCc1cccc(C)c1NC(=O)CSc1nc(-c2ccccc2F)nc2nc[nH]c12 | inactive
O=C(Nc1nc(-c2ccc(Oc3ccccc3)cc2)cs1)C1=COCCO1 | 10.7% (active)
CN(c1ccccc1)S(=O)(=O)c1cccc(NC(=O)CSc2ncc(C(F)(F)F)cc2Cl)c1 | 22.4% (active)
COc1ccc([C@H]2CC(=O)C=C(c3ccccc3)C2)cc1 | 3.05% (inactive)
CC1(C)CC(NC(=O)C(Cl)(Cl)Cl)CC(C)(C)N1 | inactive
CC(C)N(C(=O)COC(=O)CNC(=O)c1ccc(Br)cc1)c1ccccc1 | inactive
Cc1ccc(NC(=O)CNc2ccc(Cl)cc2F)cc1 | 0.58% (inactive)
S=C(NCCc1ccccc1)NC1CC1 | inactive
COc1ccc(NC(=O)c2ccc3c(c2)S(=O)(=O)c2ccccc2C3=O)cc1 | 1.25% (inactive)
Cc1cccc(CN2CCc3c(OCC(=O)NCc4ccco4)cccc3C2=O)c1 | inactive
COC(=O)C1=C(NC(=O)COc2ccc3ccccc3c2)CCS1 | 1.12% (inactive)
S=C(Nc1ccccc1Cl)N1CCCCC1 | inactive
COc1ccc(CCN(C)c2ccc(S(=O)(=O)N3CCCC3)cc2[N+](=O)[O-])cc1OC | inactive
COCCNC(=S)N/N=C(\C)c1ccccc1OC | 0.125% (inactive)
CCNC(=S)N/N=C(\C)c1cc2ccccc2o1 | 0.995% (inactive)
O=C(CSc1nnc(-c2n[nH]c3ccccc23)n1-c1ccccc1)Nc1ccccc1Cl | 19% (active)

SMILES | CPE inhibition
Cc1ccc(-n2c(SCC(=O)Nc3ncc(Cl)cc3Cl)nc3ccccc32)cc1 | 14.9% (active)
COc1ccc(C(=O)NCC(=O)NCC(c2ccco2)N(C)C)cc1OC (stereo not drawn) | inactive
Cc1cc(C)c2c(c1)cc(C)c1nnc(SCC(=O)Nc3ccccc3N3CCOCC3)n12 | inactive
Cc1c(C#N)c(N)nc2c3c(sc12)NC(=O)CC3c1ccc(Cl)cc1 (stereo not drawn) | 0.18% (inactive)
CC(=O)Nc1ccccc1C(=O)C(=O)Nc1cccc(C(=O)NCc2ccccc2)c1 | inactive
O=C(NC1CCCc2ccccc21)c1ccc(Br)cc1 (stereo not drawn) | 3.09% (inactive)
O=C1CC(N2C(=O)/C(=C/C=C/c3ccccc3)SC2=S)C(=O)N1c1ccccc1 (stereo not drawn) | 9.17% (active)
Cc1cccc2cc(C3CC(c4ccco4)=NN3C(=O)CCC(=O)O)c(Cl)nc12 (stereo not drawn) | inactive
CN(C)S(=O)(=O)c1cccc(NC(=O)CCSc2ccc(Cl)cc2)c1 | inactive
Cc1c(Cl)cccc1NC(=O)COC(=O)c1c2c(nc3ccccc13)CCN(Cc1ccccc1)C2 | 0.23% (inactive)
Cc1nn(C)c(C(=O)NCc2ccc(Cl)cc2)c1Cl | 0.24% (inactive)
O=C(CSc1nc2ccccc2n1S(=O)(=O)c1cccc([N+](=O)[O-])c1)NCc1cccs1 | 0.11% (inactive)
Cc1cc(=O)[nH]c(N/N=C/c2ccc(Br)s2)n1 | inactive
Fc1ccc(CSc2ncnc3scc(-c4ccccc4)c23)cc1 | 1.17% (inactive)
CC(C)CC(NC(=O)c1ccc(Cl)cc1)C(=O)OCc1cc([N+](=O)[O-])cc2c1OCOC2 (stereo not drawn) | 1.44% (inactive)
Cc1cccn2c(=O)c(/C=C(\C#N)C(N)=O)c(N3CCN(Cc4ccc5c(c4)OCO5)CC3)nc12 | 0.905% (inactive)
COC(=O)c1c(NC(C)=O)sc2c1CCCCC2 | 0.285% (inactive)
Cc1cccc(Oc2nc3ccccn3c(=O)c2/C=C(\C#N)C(=O)NC2CCS(=O)(=O)C2)c1 (stereo not drawn) | 1.43% (inactive)
CC(Nc1cc(N2CCNCC2)ccc1[N+](=O)[O-])c1ccccc1 (stereo not drawn) | 0.87% (inactive)
COc1ccc(OC)c(/C=C/C(=O)OCC(=O)Nc2cccc(Oc3ccccc3)c2)c1 | 0.45% (inactive)
S=C1NCCOCCNC(=S)NCCOCCOCCOCCN1 | inactive
